Assay [1] deals with Bile acid receptor (Homo sapiens) (UniProt Q96RI1). Description: OT_FXR_FXRSRC1_0480: Odyssey Thera (OT) 8-hour HEK293T Protein-Complementation Assay for Farnesoid X receptor/SRC-1 Co-activator (AID 2283383). The procedure, abridged: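 Binding of FXR to coactivator SRC-1 was read as fluorescence from a reconstituted split reporter in HEK293T cells, 8 h after chemical addition. Only increases in signal versus DMSO were fit.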

The target is the same in assay [2]. The experiment in a line: OT_FXR_FXRSRC1_1440: Odyssey Thera (OT) 24-hour HEK293T Protein-Complementation Assay for Farnesoid X receptor/SRC-1 Co-activator (AID 2283384). The procedure, abridged:
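Protein-fragment complementation: FXR and SRC-1 fused to reporter fragments that reassemble on interaction, read by fluorescence intensity. Human HEK293T cells measured 24 h post-dose; positive-direction fit versus DMSO.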

The target in assay [3] is Retinoic acid receptor RXR-alpha (Homo sapiens) (UniProt P19793). Description: OT_NURR1_NURR1RXRa_1440: Odyssey Thera (OT) 24-hour HEK293T Protein Complementation Assay for Nurr1/retinoid X receptor (RXR) (AID 2283386). An outline of the steps: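 Gain in fluorescence, fitted relative to DMSO, reflects Nurr1–RXRα association in HEK293T cells after 24 h dosing. Bait and prey are each linked to a reporter-protein fragment that reassembles on interaction.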

Assay [4] has as its target Peroxisome proliferator-activated receptor gamma (Homo sapiens) (UniProt P37231). The experiment in a line: OT_PPARg_PPARgSRC1_0480: Odyssey Thera (OT) 8-hour Protein-Complementation Assay for Peroxisome Proliferator-activated Receptor Gamma / SRC-1 Co-activator (AID 2283387). An outline of the steps:
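Read-out: 488 nm N/C fluorescence ratio from complemented Venus YFP fragments, ≥350 cells per image, gain-of-signal fitted against DMSO baseline. Fusions of PPARg/SRC-1 with IFP1/IFP2 expressed transiently in HEK293T; compounds applied 8 h.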

Assay [5] shares this target. Description: OT_PPARg_PPARgSRC1_1440: Odyssey Thera (OT) 24-hour Protein-Complementation Assay for Peroxisome Proliferator-activated Receptor Gamma/ SRC-1 Co-activator (AID 2283388). An outline of the steps: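 HEK293T transiently transfected with PPARg/SRC-1 split-Venus YFP fusions 48 h before dosing, then treated 24 h at 37C. Fixed cells imaged; nuclear/cytoplasmic 488 nm fluorescence ratio, gain of signal versus DMSO.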

The target of assay [6] is Retinoic acid receptor RXR-alpha (Homo sapiens) (UniProt P19793). The experiment in a line: OT_NURR1_NURR1RXRa_0480: Odyssey Thera (OT) 8-hour HEK293T Protein Complementation Assay for Nurr1/retinoid X receptor (RXR) (AID 2283385). An outline of the steps:
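Interaction of Nurr1 with RXRα read as reconstituted reporter fluorescence in a HEK293T fragment-complementation system, 8 h post-treatment; increase over DMSO baseline analysed.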

The nature of assay [7]: CEETOX_H295R_11DCORT: CeeTox H295R High-throughput Steroidogenesis Assay for 11-Deoxycortisol (11DCORT) (AID 2283432; active means hit-call score of the fitted dose curve at least 0.9, where 1 is the maximum; inactive means score below 0.9;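 on AC50: 11-deoxycortisol secreted into the medium measured by LC-MS/MS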). Particulars: actives raise or lower the signal. An outline of the steps:
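H295R cells; 10 uM forskolin prestim 48 h; compound in 0.1% DMSO 48 h; media extracted with MTBE; 11-deoxycortisol by LC-MS/MS, 7-point standard curve; gain/loss vs DMSO baseline; viability by MTT in same wells.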

Assay [8] is described as follows: CEETOX_H295R_OHPREG: CeeTox H295R High-throughput Steroidogenesis Assay for OH-Pregnenolone (OHPREG) (AID 2283434; active means hit-call score of the fitted dose curve at least 0.9, where 1 is the maximum; inactive means score below 0.9). Particulars: actives raise or lower the signal. An outline of the steps: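 Readout: HPLC-MS/MS of 17alpha-hydroxypregnenolone in medium after 48 h chemical exposure of H295R cells pretreated with forskolin. Values fitted bidirectionally relative to DMSO; chemicals reducing viability to 20–70% were retested after 10-fold dilution.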

Assay [9] can be described thus: CEETOX_H295R_OHPROG: CeeTox H295R High-throughput Steroidogenesis Assay for OH-Progesterone (OHPROG) (AID 2283435; active means hit-call score of the fitted dose curve at least 0.9, where 1 is the maximum; inactive means score below 0.9;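 on AC50: 17alpha-hydroxyprogesterone secreted into medium measured by HPLC-MS/MS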). Particulars: actives raise or lower the signal. The procedure, abridged:
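Medium steroid levels read by LC-MS/MS after 48 h chemical treatment (0.1% DMSO) of human adrenal H295R cells that had been forskolin-primed (10 uM, 48 h). Gain or loss fitted against DMSO; MTT cytotoxicity checked per well.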

A short description of assay [10]: CEETOX_H295R_CORTISOL: CeeTox H295R High-throughput Steroidogenesis Assay for Cortisol (AID 2283438; active means hit-call score of the fitted dose curve at least 0.9, where 1 is the maximum; inactive means score below 0.9). Particulars: actives raise or lower the signal. The procedure, abridged:
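Cortisol measured by HPLC-MS/MS after MTBE extraction of medium from H295R cells exposed 48 h to chemical (0.1% DMSO), following 48 h prestimulation with 10 uM forskolin. Viability assessed by MTT in the same wells.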

Assay [11] is described as follows: CEETOX_H295R_DOC: CeeTox H295R High-throughput Steroidogenesis Assay for DOC (AID 2283439; active means hit-call score of the fitted dose curve at least 0.9, where 1 is the maximum; inactive means score below 0.9). As to conditions: actives raise or lower the signal. The procedure, abridged: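 11-Deoxycorticosterone quantified in medium by MTBE extraction and HPLC-MS/MS after 48 h chemical exposure (0.1% DMSO) of forskolin-primed (10 uM, 48 h) H295R cells. Same-well MTT viability; data fitted bidirectionally against DMSO.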

A short description of assay [12]: CEETOX_H295R_PROG: CeeTox H295R High-throughput Steroidogenesis Assay for Progesterone (PROG) (AID 2283442; active means hit-call score of the fitted dose curve at least 0.9, where 1 is the maximum; inactive means score below 0.9;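 on AC50: human H295R adrenal cells primed with 10 µM forskolin before dosing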). As to conditions: actives raise or lower the signal. An outline of the steps:
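H295R adrenal cells prestimulated 48 h with 10 uM forskolin, then exposed 48 h to test chemical in 0.1% DMSO. Progesterone in medium quantified by HPLC-MS/MS after MTBE extraction; viability checked by MTT in same wells.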

The nature of assay [13]: ATG_XTT_Cytotoxicity: Cytotoxicity Assessment in the Attagene TRANS-FACTORIAL HepG2 Assay (AID 2283584). An outline of the steps:
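HepG2 cells transiently transfected with GAL4-UAS multiple reporter units, dosed 24 h; cytotoxicity read by XTT as loss of signal versus DMSO baseline.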

Assay [14] deals with Cellular tumor antigen p53 (Homo sapiens) (UniProt P04637). Description: TOX21_p53_BLA_p2_ratio: Tox21 HCT-116 p53 Agonism Beta-lactamase Assay, Ratio, Phase 2 (AID 2283592). An outline of the steps:
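First, HCT116 reporter cells settle for 5 h at 37C. Next, DMSO compound solutions are pinned in (217-fold dilution) and left 16 h. Finally, CCF4-AM substrate is loaded 2 h at room temperature and the 460/530 nm ratio read.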

A short description of assay [15]: TOX21_p53_BLA_p3_viability: Viability Assessment in the Tox21 HCT-116 p53 Agonism Beta-lactamase Assay, Phase 3 (AID 2283593).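 Further: cells exposed to compound for 16 h before reading.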 An outline of the steps:
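HCT-116 cells (4000/well) rested 5 h at 37C, then got DMSO compounds by pin tool (217-fold dilution) for 16 h at 37C, 5% CO2. After the bla read, CellTiter-Glo was added and luminescence read at 30 min, room temperature.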

The nature of assay [16]: CEETOX_H295R_CORTIC: CeeTox H295R High-throughput Steroidogenesis Assay for Corticosterone (CORTIC) (AID 2283437; active means hit-call score of the fitted dose curve at least 0.9, where 1 is the maximum; inactive means score below 0.9;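 further: corticosterone secreted into medium quantified by mass spectrometry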;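 on AC50: human H295R adrenal cells prestimulated with forskolin before chemical exposure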). As to conditions: actives raise or lower the signal. The procedure, abridged: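 Steps: seed H295R, adhere overnight; 10 uM forskolin 48 h; replace with chemical (0.1% DMSO) 48 h; extract medium with MTBE; quantify corticosterone by HPLC-MS/MS; score bidirectionally vs DMSO.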

A short description of assay [17]: CEETOX_H295R_ESTRADIOL: CeeTox H295R High-throughput Steroidogenesis Assay for Estradiol (AID 2283440; active means hit-call score of the fitted dose curve at least 0.9, where 1 is the maximum; inactive means score below 0.9;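 further: estradiol secreted into medium quantified by LC-MS/MS after dansyl derivatisation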). As to conditions: actives raise or lower the signal. An outline of the steps:
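H295R cells pre-stimulated 48 h with 10 uM forskolin, then exposed 48 h to chemical in 0.1% DMSO. Medium estradiol quantified by MTBE extraction, dansyl derivatisation and HPLC-MS/MS; bidirectional fit versus DMSO; MTT viability required >/=70%.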

Assay [18] can be described thus: CEETOX_H295R_ESTRONE: CeeTox H295R High-throughput Steroidogenesis Assay for Estrone (AID 2283441; active means hit-call score of the fitted dose curve at least 0.9, where 1 is the maximum; inactive means score below 0.9). Particulars: actives raise or lower the signal. An outline of the steps:
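Estrone secreted into medium quantified by LC-MS/MS after dansyl chloride derivatization, following 48 h chemical exposure (0.1% DMSO final) of forskolin-prestimulated (10 uM, 48 h) H295R cells; gain or loss fitted against DMSO; MTT viability in same wells.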

A short description of assay [19]: CEETOX_H295R_ANDR: CeeTox H295R High-throughput Steroidogenesis Assay for Androstenedione (ANDR) (AID 2283436; active means hit-call score of the fitted dose curve at least 0.9, where 1 is the maximum; inactive means score below 0.9). As to conditions: actives raise or lower the signal. An outline of the steps: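 Steroidogenesis in H295R adrenal cells after 48 h dosing; androstenedione quantified by LC-MS/MS, with DMSO as negative control and baseline for bidirectional curve fitting.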

A short description of assay [20]: CEETOX_H295R_TESTO: CeeTox H295R High-throughput Steroidogenesis Assay for Testosterone (TESTO) (AID 2283457; active means hit-call score of the fitted dose curve at least 0.9, where 1 is the maximum; inactive means score below 0.9). Particulars: actives raise or lower the signal. The procedure, abridged:
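H295R adrenal cells, passage ≤10, exposed to chemicals for 48 h. Testosterone in medium measured by MTBE extraction and HPLC-MS/MS against a 7-point standard curve. Bidirectional fit versus DMSO; MTT viability checked in the same wells.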

SMILES strings stand for the structures. Inconclusive results are not listed. Calls of active or inactive are those of the source. How the source made its calls, unless noted: active means hit-call score of the fitted dose curve at least 0.9, where 1 is the maximum; inconclusive means response in the unintended direction; inactive means score below 0.9.

In general, AC50 refers to the midpoint of the concentration-response curve, whichever way the signal moves.

Peroxisome proliferator-activated receptor gamma (Homo sapiens), sequence (P37231 whole entry, looked up, the tested form may be a part): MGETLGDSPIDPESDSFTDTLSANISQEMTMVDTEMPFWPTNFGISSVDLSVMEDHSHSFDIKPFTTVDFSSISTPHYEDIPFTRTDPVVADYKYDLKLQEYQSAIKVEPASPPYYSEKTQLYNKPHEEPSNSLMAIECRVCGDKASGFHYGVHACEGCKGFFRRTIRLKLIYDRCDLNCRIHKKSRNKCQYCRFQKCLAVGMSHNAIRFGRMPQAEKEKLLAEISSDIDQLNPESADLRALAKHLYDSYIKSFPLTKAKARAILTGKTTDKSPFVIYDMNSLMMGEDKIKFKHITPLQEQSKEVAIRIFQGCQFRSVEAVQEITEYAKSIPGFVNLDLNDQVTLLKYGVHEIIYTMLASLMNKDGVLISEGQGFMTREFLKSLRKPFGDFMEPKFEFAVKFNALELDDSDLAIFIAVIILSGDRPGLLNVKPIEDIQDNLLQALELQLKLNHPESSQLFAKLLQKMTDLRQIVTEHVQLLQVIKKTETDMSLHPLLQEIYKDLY
Retinoic acid receptor RXR-alpha (Homo sapiens), sequence (P19793 whole entry, looked up, the tested form may be a part): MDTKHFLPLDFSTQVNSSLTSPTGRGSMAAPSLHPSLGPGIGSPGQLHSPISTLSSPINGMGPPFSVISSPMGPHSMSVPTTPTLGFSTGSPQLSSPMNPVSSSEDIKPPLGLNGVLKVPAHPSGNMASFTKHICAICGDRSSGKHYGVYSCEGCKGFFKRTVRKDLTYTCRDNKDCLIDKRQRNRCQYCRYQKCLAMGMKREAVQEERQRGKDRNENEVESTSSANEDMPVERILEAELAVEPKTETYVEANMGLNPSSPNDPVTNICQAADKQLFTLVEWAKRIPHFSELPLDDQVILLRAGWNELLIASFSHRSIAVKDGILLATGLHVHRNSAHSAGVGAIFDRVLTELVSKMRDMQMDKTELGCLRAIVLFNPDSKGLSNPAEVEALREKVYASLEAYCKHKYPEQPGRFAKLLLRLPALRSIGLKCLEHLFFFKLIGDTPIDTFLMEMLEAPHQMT
Cellular tumor antigen p53 (Homo sapiens), sequence (P04637 whole entry, looked up): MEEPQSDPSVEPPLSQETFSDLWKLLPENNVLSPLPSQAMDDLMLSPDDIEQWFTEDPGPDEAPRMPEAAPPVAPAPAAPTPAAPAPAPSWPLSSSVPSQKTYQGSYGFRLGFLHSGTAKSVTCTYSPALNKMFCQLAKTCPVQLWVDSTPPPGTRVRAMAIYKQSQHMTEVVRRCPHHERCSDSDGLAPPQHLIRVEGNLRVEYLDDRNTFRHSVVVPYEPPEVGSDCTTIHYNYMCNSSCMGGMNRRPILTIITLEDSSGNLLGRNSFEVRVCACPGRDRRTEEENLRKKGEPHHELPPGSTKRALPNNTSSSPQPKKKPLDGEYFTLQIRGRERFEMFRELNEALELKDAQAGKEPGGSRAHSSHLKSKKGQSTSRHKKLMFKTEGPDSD
Bile acid receptor (Homo sapiens), sequence (Q96RI1 whole entry, looked up): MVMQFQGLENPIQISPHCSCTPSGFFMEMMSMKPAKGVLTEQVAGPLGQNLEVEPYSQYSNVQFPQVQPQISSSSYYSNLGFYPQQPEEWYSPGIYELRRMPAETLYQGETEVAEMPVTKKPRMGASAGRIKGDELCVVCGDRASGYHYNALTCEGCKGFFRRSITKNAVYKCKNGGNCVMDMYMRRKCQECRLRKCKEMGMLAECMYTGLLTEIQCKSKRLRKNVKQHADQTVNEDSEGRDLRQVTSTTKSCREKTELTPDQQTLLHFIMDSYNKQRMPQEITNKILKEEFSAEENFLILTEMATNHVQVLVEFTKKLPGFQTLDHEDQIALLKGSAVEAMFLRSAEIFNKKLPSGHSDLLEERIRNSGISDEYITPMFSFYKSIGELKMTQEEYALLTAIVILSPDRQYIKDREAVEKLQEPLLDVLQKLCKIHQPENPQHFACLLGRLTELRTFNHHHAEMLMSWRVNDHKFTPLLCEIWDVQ

Take `[Co]`: the result in assay [1], in [2], in assay [3], in assay [4] and in assay [5] was inactive.

In the case of `C#C[C@]1(O)CC[C@H]2[C@@H]3CCc4cc(OC)ccc4[C@H]3CC[C@@]21C`, the concentration at half-maximal activity (AC50) in assay [1] is 60.4 µM (active); in [2], 46.8 µM (active); in assay [3], 78.8 µM (active); in [9], 7.82 µM (active); in assay [12], 3.58 µM (active). Also, the outcome in [6], in [4], in [5], in assay [7], in assay [8] and in assay [10] was inactive. In addition, the outcome in [11], in assay [13], in [14] and in [15] was inactive.

As to `CC(CCl)OP(=O)(OC(C)CCl)OC(C)CCl` (stereo not drawn), the result in [1], in assay [2], in assay [6], in assay [5], in assay [13] and in assay [15] was inactive.

On to `COC(=O)C1CCC(C(=O)OC)CC1` (stereo not drawn), for which the result in assay [1], in assay [2], in assay [6], in assay [5], in assay [13] and in [14] was inactive. In addition, the compound was classed as inactive in assay [15].

On to `CN(C)Cc1ccccc1O`, for which the compound was called inactive in [2], in [3], in assay [5], in [13] and in assay [14].

Take `CC(Cc1ccc(O)c(O)c1)C(C)Cc1ccc(O)c(O)c1` (stereo not drawn): the call in [3], in assay [5], in assay [8], in [17], in assay [18] and in [13] was inactive. For the same compound, the AC50 is 79.6 µM (active) in assay [7]; 4.19 µM (active) in assay [9]; 12.7 µM (active) in assay [16]; 78.3 µM (active) in [10]; 11.7 µM (active) in assay [11]; 13.9 µM (active) in assay [12]. Further, the AC50 in [15] is 86.7 µM (active).

As to `CCCCCCOC(=O)c1ccccc1`, the compound was classed as inactive in assay [1], in [6], in assay [4], in [5], in [13] and in assay [14]. Moreover, the compound was classed as inactive in [15].

Regarding `CNC(=S)NC`, the call in assay [1], in assay [2], in [6], in assay [4], in [5] and in [13] was inactive. The result in assay [14] and in [15] was inactive.

For `CCCCCCOC(=O)c1ccccc1O`, the outcome in assay [1], in [2], in assay [6], in assay [3], in assay [5] and in assay [13] was inactive. The result in assay [14] and in assay [15] was inactive.

As for `Cc1ccc(S(=O)(=O)NCl)cc1`, the result in assay [3], in [4], in [5], in assay [13], in [14] and in assay [15] was inactive.

With `C(=C(c1ccccc1)c1ccccc1)c1ccccc1`, the half-maximal activity concentration (AC50) in [1] was 73.5 µM (active); in assay [2], 76.8 µM (active); in assay [6] it was 90.2 µM (active); in assay [3], 81.3 µM (active). For the same compound, the call in [4], in assay [5], in assay [13], in [14] and in assay [15] was inactive.

Consider `CCCCOc1ccc(N)cc1`, for which the call in [1], in assay [6], in [3], in assay [4], in [5] and in [14] was inactive. Moreover, the half-maximal activity concentration (AC50) in assay [2] was 36.9 µM (active).

On to `O=C(OCCOCCOCCOC(=O)c1ccccc1)c1ccccc1`, for which the call in [1], in assay [2], in [5], in [13] and in assay [14] was inactive.

Take `Cc1cccc(N(C)C)c1`: the compound was classed as inactive in assay [7], in assay [8], in assay [9], in assay [19], in assay [16] and in assay [10]. The outcome in assay [11], in assay [17], in [18], in assay [12], in [20] and in [13] was inactive.

The values above are taken from PubChem BioAssay (EPA / NIEHS).
